Where “and” joins values, the source holds several entries; their conditions need not be identical. Identical values can stand only once. This is part of a sample that, as a whole, favours compounds with a hit. Of some 79,000 tested, about 15% had one in any assay. More than one record can exist for a structure, and the calls need not agree. Calls of active or inactive are those of the source. No stated cut-off is given here; in the data, active means growth inhibition above about 70%; inactive means the rest.
Columns and labels:
[1] = NCI Yeast Anticancer Drug Screen. Data for the wt1 strain (AID 149);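 further: 0% = growth of vehicle-treated wt1 cultures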; conditions: S. cerevisiae wt1 strain (SPY 50644) growth inhibition, stronger effect = higher value
Method in brief: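 wt1 strain grown with compound or vehicle; inhibition taken from the growth difference.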

[2] = NCI Yeast Anticancer Drug Screen. Data for the rad50EPP+ strain (AID 151);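 further: 0% = growth of vehicle-treated control cultures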; conditions: S. cerevisiae rad50 mutant strain, stronger effect = higher value
Method in brief: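 Vehicle-normalised growth inhibition; rad50EPP+ yeast strain, altered in DNA damage repair, compound-treated.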

[3] = NCI Yeast Anticancer Drug Screen. Data for the mgt1 strain (AID 153); conditions: S. cerevisiae mgt1 mutant growth inhibition, stronger effect = higher value
Method in brief: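 Vehicle-normalized growth inhibition is determined in mgt1 yeast, a strain selected for a defined alteration in DNA repair or cell cycle control.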

[4] = NCI Yeast Anticancer Drug Screen. Data for the rad50 strain (AID 155);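 further: 0% = growth of vehicle-only cultures of the same strain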; conditions: S. cerevisiae rad50 strain growth inhibition, stronger effect = higher value
Method in brief: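 DNA repair mutant yeast, compound exposure, growth read-out; inhibition is taken relative to vehicle.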

[5] = NCI Yeast Anticancer Drug Screen. Data for the mec2-1 strain (AID 157); conditions: S. cerevisiae mec2-1 strain, stronger effect = higher value
Method in brief: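 Mutant yeast (mec2-1) grown with compound; growth inhibition relative to vehicle control reported.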

[6] = NCI Yeast Anticancer Drug Screen. Data for the rad14 strain (AID 159);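 further: 0% = growth of vehicle-treated control cultures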; conditions: S. cerevisiae rad14 strain growth inhibition, stronger effect = higher value
Method in brief: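 DNA repair-defective yeast, compound-exposed; % growth inhibition derived by comparison with vehicle-treated controls.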

[7] = NCI Yeast Anticancer Drug Screen. Data for the sgs1 mgt1 strain (AID 161);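 further: 0% = growth of cultures given vehicle only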; conditions: S. cerevisiae sgs1 mgt1 strain, stronger effect = higher value
Method in brief: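 Compounds are added to genetically altered yeast, and growth is compared with cultures given vehicle alone to give percent inhibition.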

[8] = NCI Yeast Anticancer Drug Screen. Data for the CLN2oe strain (AID 163);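 further: 0% = growth of vehicle-only control cultures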; conditions: S. cerevisiae CLN2oe strain, stronger effect = higher value
Method in brief: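 Compounds are applied to yeast harbouring a defined cell-cycle control change; reduced growth compared with vehicle-treated controls gives the value.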

[9] = NCI Yeast Anticancer Drug Screen. Data for the cln2 rad14 strain (AID 165);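 further: 0% = growth equal to vehicle treated cultures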; conditions: S. cerevisiae cln2 rad14 strain, stronger effect = higher value
Method in brief: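 Readout is yeast growth inhibition versus vehicle-treated controls, using a strain with cln2 and rad14 alterations exposed to compound.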

[10] = NCI Yeast Anticancer Drug Screen. Data for the bub3 strain (AID 167); conditions: S. cerevisiae bub3 mutant strain, stronger effect = higher value
Method in brief: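 In this screen, a yeast mutant lacking normal mitotic checkpoint function is challenged with compound. Relative growth versus vehicle gives the inhibition value.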

[11] = NCI Yeast Anticancer Drug Screen. Data for the wt2 strain (AID 169);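 further: 0% = growth of vehicle-treated yeast cultures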; conditions: S. cerevisiae wt2 strain growth inhibition, stronger effect = higher value
Method in brief: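 Against vehicle-treated controls, the growth of yeast exposed to each compound was compared, and the inhibition was recorded.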

[12] = NCI Yeast Anticancer Drug Screen. Data for the mlh1 strain (AID 171);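 further: 0% = growth of vehicle-treated control cultures of the same strain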; conditions: S. cerevisiae mlh1 strain growth inhibition, stronger effect = higher value
Method in brief: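 Measured: yeast growth. Reference: vehicle-treated controls. Organism: strain with a defined alteration affecting DNA damage repair or cell cycle control, treated with compound.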

[13] = NCI Yeast Anticancer Drug Screen. Data for the sgs1 strain (AID 173);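 further: 0% = growth of vehicle-only control cultures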; conditions: S. cerevisiae sgs1 mutant, stronger effect = higher value
Method in brief: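 Each compound was added to cultures of the altered yeast strain. Growth was recorded, and inhibition was derived by comparison with vehicle controls.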

[14] = NCI Yeast Anticancer Drug Screen. Data for the rad18 strain (AID 177); conditions: S. cerevisiae rad18 mutant growth inhibition, stronger effect = higher value
Method in brief: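 Vehicle-treated cultures served as the baseline for scoring compound-induced growth inhibition in DNA-repair-mutant yeast.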

[15] = NCI Yeast Anticancer Drug Screen. Data for the mlh1 rad18 strain (AID 175); conditions: S. cerevisiae mlh1 rad18 strain growth inhibition, stronger effect = higher value
Method in brief: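 Genetically defined yeast (DNA repair-deficient) exposed to compounds; growth inhibition determined relative to vehicle.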

[16] = at 5.0 µM (retest, dose inferred, filed as 0.5)
[17] = at 50.0 µM (retest, dose inferred, filed as 5.0)

Measured: growth inhibition

CN(C)CCn1c2ccccc2c2nc3cc4ccccc4cc3nc21
inactive: [1]; at 1.2 µM 15% | [1]; at 3.7 µM 23% | [1]; at 11.0 µM 28% | [2]; at 1.2 µM 0% | [2]; at 3.7 µM 38% | [3]; at 1.2 µM -2% | [3]; at 3.7 µM 4% | [3]; at 11.0 µM 14% | [3]; at 33.0 µM 69% | [4]; at 1.2 µM 12% | [4]; at 3.7 µM 34% | [4]; [16] 48% | [5]; at 1.2 µM -18% | [5]; at 3.7 µM -10% | [5]; [16] 26% | [5]; at 11.0 µM 14% | [6]; at 1.2 µM -4% | [6]; at 3.7 µM 7% | [6]; at 11.0 µM 28% | [7]; [16] 10% | [8]; at 1.2 µM 0% | [8]; at 3.7 µM 3% | [8]; at 11.0 µM 21% | [8]; at 33.0 µM 57% | [9]; [16] 30% | [10]; at 1.2 µM -13% | [10]; at 3.7 µM 10% | [10]; [16] 13% | [10]; at 11.0 µM 3% | [11]; at 1.2 µM 18% | [11]; at 3.7 µM 15% | [11]; at 11.0 µM 27% | [12]; at 1.2 µM 2% | [12]; at 3.7 µM 9% | [12]; at 11.0 µM 33% | [13]; at 1.2 µM -2% | [13]; at 3.7 µM 5% | [13]; at 11.0 µM 25% | [14]; at 1.2 µM -11% | [14]; at 3.7 µM -10% | [14]; at 11.0 µM 11%
active: [1]; at 33.0 µM 78% | [1]; at 100.0 µM 98% | [2]; at 11.0 µM 88% | [2]; at 33.0 µM 94% | [2]; at 100.0 µM 97% | [3]; at 100.0 µM 98% | [4]; at 11.0 µM 85% | [4]; at 33.0 µM 95% | [4]; [17] 95% | [4]; at 50.0 µM 89% | [4]; at 100.0 µM 98% | [5]; at 33.0 µM 70% | [5]; [17] 99% | [5]; at 50.0 µM 86.6% | [5]; at 100.0 µM 98% | [6]; at 33.0 µM 80% | [6]; at 100.0 µM 99% | [7]; [17] 91% | [7]; at 50.0 µM 88% | [8]; at 100.0 µM 98% | [9]; [17] 94% | [9]; at 50.0 µM 84.3% | [10]; at 33.0 µM 72% | [10]; [17] 95% | [10]; at 50.0 µM 87.6% | [10]; at 100.0 µM 98% | [11]; at 33.0 µM 77% | [11]; at 100.0 µM 98% | [12]; at 33.0 µM 80% | [12]; at 100.0 µM 98% | [13]; at 33.0 µM 85% | [13]; at 100.0 µM 98% | [14]; at 33.0 µM 87% | [14]; at 100.0 µM 98%

O=C(/C(=C/c1ccccc1)CBr)c1ccccc1
active: [1]; at 33.0 µM 90% | [1]; at 100.0 µM 99% | [2]; at 11.0 µM 82% | [2]; at 33.0 µM 96% | [2]; at 100.0 µM 99% | [3]; at 33.0 µM 95% | [3]; at 100.0 µM 99% | [4]; at 33.0 µM 96% | [4]; [17] 98% | [4]; at 100.0 µM 99% | [5]; at 33.0 µM 96% | [5]; [17] 98% | [5]; at 100.0 µM 99% | [6]; at 33.0 µM 93% | [6]; at 100.0 µM 99% | [7]; [17] 99% | [8]; at 33.0 µM 95% | [8]; at 100.0 µM 99% | [9]; [17] 93% | [10]; at 33.0 µM 94% | [10]; [17] 94% | [10]; at 100.0 µM 99% | [11]; at 33.0 µM 95% | [11]; at 100.0 µM 99% | [12]; at 33.0 µM 97% | [12]; at 100.0 µM 99% | [13]; at 11.0 µM 77% | [13]; at 33.0 µM 96% | [13]; at 100.0 µM 99% | [15]; [17] 99% | [15]; at 50.0 µM 74.5% and 90.6% | [14]; at 11.0 µM 81% | [14]; at 33.0 µM 96% | [14]; at 100.0 µM 99%
80.5% (active) and 61.1% (inactive): [5]; at 50.0 µM
inactive: [1]; at 1.2 µM 0% | [1]; at 3.7 µM 11% | [1]; at 11.0 µM 43% | [2]; at 1.2 µM 17% | [2]; at 3.7 µM 50% | [3]; at 1.2 µM -1% | [3]; at 3.7 µM 7% | [3]; at 11.0 µM 49% | [4]; at 1.2 µM 4% | [4]; at 3.7 µM 15% | [4]; [16] 22% | [4]; at 11.0 µM 61% | [5]; at 1.2 µM 3% | [5]; at 3.7 µM 12% | [5]; [16] 3% | [5]; at 11.0 µM 58% | [6]; at 1.2 µM 3% | [6]; at 3.7 µM 9% | [6]; at 11.0 µM 38% | [7]; [16] 50% | [8]; at 1.2 µM 2% | [8]; at 3.7 µM 6% | [8]; at 11.0 µM 47% | [9]; [16] 25% | [9]; at 50.0 µM 41.5% and 67.5% | [10]; at 1.2 µM -3% | [10]; at 3.7 µM 0% | [10]; [16] 22% | [10]; at 11.0 µM 54% | [11]; at 1.2 µM 4% | [11]; at 3.7 µM 14% | [11]; at 11.0 µM 62% | [12]; at 1.2 µM 3% | [12]; at 3.7 µM 11% | [12]; at 11.0 µM 67% | [13]; at 1.2 µM 5% | [13]; at 3.7 µM 21% | [15]; [16] 68% | [14]; at 1.2 µM 6% | [14]; at 3.7 µM 22%
57.4% (inactive) and 83.7% (active): [10]; at 50.0 µM
66.5% (inactive) and 79.2% (active): [4]; at 50.0 µM
74% (active) and 59% (inactive): [7]; at 50.0 µM

COc1cc(C(C)C(C(=O)O)C(=O)C(=O)O)cc(OC)c1OC (stereo not drawn)
inactive: [1]; at 1.2 µM 0% | [1]; at 3.7 µM 2% | [1]; at 11.0 µM 3% | [1]; at 33.0 µM 4% | [1]; at 100.0 µM 5% | [2]; at 1.2 µM -3% | [2]; at 3.7 µM -7% | [2]; at 11.0 µM -4% | [2]; at 33.0 µM -8% | [2]; at 100.0 µM 1% | [3]; at 1.2 µM 1% | [3]; at 3.7 µM 2% | [3]; at 11.0 µM 2% | [3]; at 33.0 µM 1% | [3]; at 100.0 µM 21% | [4]; at 1.2 µM 3% | [4]; at 3.7 µM 3% | [4]; [16] -41% | [4]; at 11.0 µM 4% | [4]; at 33.0 µM 5% | [4]; [17] -9% | [4]; at 50.0 µM 0.85% | [4]; at 100.0 µM 4% | [5]; at 1.2 µM -5% | [5]; at 3.7 µM -3% | [5]; [16] 7% | [5]; at 11.0 µM -3% | [5]; at 33.0 µM -2% | [5]; [17] -4% | [5]; at 50.0 µM 9.9% | [5]; at 100.0 µM 0% | [6]; at 1.2 µM -1% | [6]; at 3.7 µM -2% | [6]; at 11.0 µM 2% | [6]; at 33.0 µM 3% | [6]; at 100.0 µM 5% | [7]; [16] -5% | [7]; [17] 2% | [7]; at 50.0 µM -3.75% | [8]; at 1.2 µM 2% | [8]; at 3.7 µM 5% | [8]; at 11.0 µM 4% | [8]; at 33.0 µM 5% | [8]; at 100.0 µM 7% | [9]; [16] 10% | [9]; at 50.0 µM -22.4% | [10]; at 1.2 µM 1% | [10]; at 3.7 µM -1% | [10]; [16] 4% | [10]; at 11.0 µM -6% | [10]; at 33.0 µM -3% | [10]; [17] 11% | [10]; at 50.0 µM 44.6% | [10]; at 100.0 µM -2% | [11]; at 1.2 µM 1% | [11]; at 3.7 µM 0% | [11]; at 11.0 µM 2% | [11]; at 33.0 µM -1% | [11]; at 100.0 µM 2%
active: [9]; [17] 76%
